The target of assay [1] is Cytochrome P450 2D6 (Homo sapiens) (UniProt P10635). Description: Cytochrome P450 family 2 subfamily D member 6 (CYP2D6) small molecule antagonists: luciferase biochemical (cell-free) qHTS assay (AID 1645840; active means well fitted curve in the direction sought with a large enough effect in the repeat runs; an effect the other way counts as inactive or inconclusive; further: nearly all actives have a fitted effect of over 55% in size; further: potency means the concentration at half of the fitted maximal effect; on activity change, negative = inhibition: on the % scale 0 is the no-effect control and ±100 the full control effect). The settings on record: P450-Glo CYP2D6 enzyme, luciferin luminescence, 1 h; series mostly up to 57.4 µM. The gist of the method:
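P450-Glo CYP2D6 system: proluciferin substrate converted by enzyme to luciferin, read by luminescence proportional to activity. Enzyme-substrate mix with compound 10 min at room temperature, then NADPH regeneration 1 h before detection reagent.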
Background: Quantitative high-throughput screening tests each substance at several concentrations.

Assay [2] has as its target Cytochrome P450 2C9 (Homo sapiens) (UniProt P11712). In words: Cytochrome P450 family 2 subfamily C member 9 (CYP2C9) small molecule antagonists: luciferase biochemical (cell-free) qHTS assay (AID 1645842; active means well fitted curve in the direction sought with a large enough effect in the repeat runs; an effect the other way counts as inactive or inconclusive; further: nearly all actives have a fitted effect of over 55% in size; further: potency means the concentration at half of the fitted maximal effect; on activity change, negative = inhibition: on the % scale 0 is the no-effect control and ±100 the full control effect). Particulars: P450-Glo CYP2C9 enzyme assay, luciferin luminescence; series mostly up to 57.4 µM. The gist of the method:
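P450-Glo CYP2C9 system: proluciferin substrate with enzyme in mix containing 0.4% BSA, 10 min at room temperature, then NADPH regeneration solution added and incubated 1 h at 37C. Detection reagent stopped reaction; luminescence read after 20 min as RLU.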

Assay [3] in a line: Primary qHTS for inhibitors of nuclear receptor binding SET domain protein 2 (NSD2) in an isogenic RCH-ACV NSD2 p.E1099K mutant (9B) (AID 1645876). Further: nearly all actives have a fitted effect of over 70% in size. Further: potency means the concentration at half of the fitted maximal effect. The settings on record: RCH-ACV NSD2 E1099K (9B) viability, CellTiter-Glo, 72 h; series mostly up to 44.9 µM.
Assay [4] can be described thus: Primary qHTS for inhibitors of nuclear receptor binding SET domain protein 2 (NSD2) in an RCH-ACV wild type WT cells (2C) (AID 1645877). Further: nearly all actives have a fitted effect of over 70% in size. Further: potency means the concentration at half of the fitted maximal effect. Particulars: RCH-ACV (leukaemia line) NSD2 WT (2C) viability, CellTiter-Glo, 72 h; series mostly up to 44.9 µM.
Assay [5] concerns the target Rap guanine nucleotide exchange factor 3 (Homo sapiens) (UniProt O95398). Description: Confirmatory qHTS for antagonist of cAMP-regulated guanine nucleotide exchange factor 3 (EPAC1) (AID 1645880).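 Further: plate controls were DMSO only for no effect and full effect of the ATA control for full effect; nearly all actives have a fitted effect of over 55% in size.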 Particulars: EPAC1 Rap1B-BODIPY-GDP exchange, fluorescence; series mostly up to 115 µM. The gist of the method:
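Released BODIPY-GDP fluoresces less than Rap1-bound BODIPY-GDP; the signal is followed at 480/540 nm at 5-min intervals over 30 min, after 5 min at room temperature. Reactions contain 100 nM EPAC1, 250 nM RAP1B-BODIPY-GDP and 50 uM GDP; results are normalized to ATA and DMSO.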

Assay [6] has the same target. Description: Confirmatory qHTS for agonist of cAMP-regulated guanine nucleotide exchange factor 3 (EPAC1) (AID 1645881).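 Further: EPAC1 catalysed release of BODIPY-GDP from Rap1B seen as fluorescence loss; nearly all actives have a fitted effect of over 75% in size.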 Particulars: EPAC1 Rap1B BODIPY-GDP exchange fluorescence, 100% = cAMP control response; series mostly up to 154 µM.
For assay [7], the target named is Rap guanine nucleotide exchange factor 4 (Homo sapiens) (UniProt Q8WZA2). Description: Confirmatory qHTS for agonist of cAMP-regulated guanine nucleotide exchange factor 4 (EPAC2) (AID 1645884).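 Further: nucleotide exchange releases bodipy-GDP from Rap1 and this lowers its fluorescence; on the % scale 0 is the no-effect control and ±100 the full control effect; nearly all actives have a fitted effect of over 65% in size.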 The settings on record: EPAC2 GEF activity, Rap1B-BODIPY-GDP fluorescence; series mostly up to 154 µM.
For assay [8] the target is unchanged. In words: Confirmatory qHTS for antagonist of cAMP-regulated guanine nucleotide exchange factor 4 (EPAC2) (AID 1645885). Further: nearly all actives have a fitted effect of over 25% in size. Further: potency means the concentration at half of the fitted maximal effect. On activity change, negative = inhibition: on the % scale 0 is the no-effect control and ±100 the full control effect. The settings on record: EPAC2 Rap1B-BODIPY-GDP exchange fluorescence, biochemical; series mostly up to 114 µM.
Assay [9] has as its target Rap guanine nucleotide exchange factor 3 (Homo sapiens) (UniProt O95398). In words: Counterscreen qHTS for antagonist of cAMP-regulated guanine nucleotide exchange factor 3 (EPAC1) (AID 1645888). Further: % of control where 0% means no effect. Particulars: Rap1B-BODIPY-GDP nucleotide exchange, fluorescence; series mostly up to 154 µM. The gist of the method: (§1)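 Rap1B–BODIPY-GDP (250 nM) with 50 uM GDP; compounds pin-transferred to 9.74 nM–152 uM final (activator) or from 7.32 nM upwards (inhibitor). Fluorescence Ex/Em 480/540 nm read at 5 and 30 min, then after adding cAMP or buffer, at room temperature.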
In general terms: The purpose of a counterscreen is to sort out artefacts and off-target activity.

Assay [10] shares this target. Description: Counterscreen qHTS for agonist of cAMP-regulated guanine nucleotide exchange factor 3 (EPAC1) (AID 1645889). Further: potency means the concentration at half of the fitted maximal effect; nearly all actives have a fitted effect of over 40% in size. The settings on record: EPAC1 Rap1B-BODIPY-GDP exchange, fluorescence; series mostly up to 154 µM. The gist of the method: as §1
Assay [11] in a line: NCATS anti-infectives library activity on HEK293 viability as a counter-qHTS vs the C. elegans viability qHTS (AID 1745854).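 Further: potency means the concentration at half of the fitted maximal effect; HEK293 cells exposed to compounds for 24 hr before the viability read.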 Particulars: HEK293 viability counter-screen; series mostly up to 41.8 µM. The gist of the method: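 Compound titrations (final up to 41.7 uM) were incubated with HEK293 cells for 24 hr at 37C under 5% CO2. Viable cells were quantified with CellTiter-Glo after 10 min at ambient temperature.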

A short description of assay [12]: NCATS anti-infectives library activity on the primary C. elegans qHTS viability assay (AID 1745855; calls by dose curve; further: potency means the concentration at half of the fitted maximal effect). Particulars: C. elegans worm area imaging, day 7; series mostly up to 83.3 µM. The gist of the method: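 Titration-based screen in worms: eggs hatched overnight in M9, L1 larvae fed TOP10 capsules in S medium with compound, incubated 21 °C for 7 days; fluorescent objects gated by size and intensity at days 0, 3 and 7.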

Assay [13] has as its target Catechol O-methyltransferase (Homo sapiens) (UniProt P21964). In words: Confirmatory Screen for Target Class Profiling of Small Molecule Inhibitors of Methyltransferases (AID 1745852). On activity change, negative = inhibition: on the % scale 0 is the no-effect control and ±100 the full control effect. Particulars: MTase-Glo luminescence, SAH detection, recombinant enzyme; measured here: COMT max response; stronger effect = lower value.
Assay [14] deals with Guanidinoacetate N-methyltransferase (Homo sapiens) (UniProt Q14353). Described as above. Particulars: MTase-Glo luminescence, SAH detection, recombinant enzyme; at 57.3 µM (top of the series).
The target of assay [15] is Nicotinamide N-methyltransferase (Homo sapiens) (UniProt P40261). The assay is described as above. The settings on record: MTase-Glo luminescence, SAH detection, recombinant enzyme; measured here: NNMT max response; stronger effect = lower value.
Assay [16] addresses Phenylethanolamine N-methyltransferase (Homo sapiens) (UniProt P11086). The assay is described as above. Particulars: MTase-Glo luminescence, SAH detection, recombinant enzyme; measured here: PNMT max response; stronger effect = lower value.

Several values for one entry are separate records, joined by “and”; a condition that tells them apart may be missing. Equal values may be shown once. Inconclusive results are not listed. Where a structure was tested more than once in an assay, its records may differ in their call. Activity calls are given as the source filed them. Unless noted, the call rests on the fitted dose curve; in most records, active means well fitted curve in the direction sought with a large enough effect; inconclusive means small, poorly fitted or top-dose-only effect, or another doubt; inactive means no such curve, though single readings can be large; an effect the other way counts as inactive or inconclusive.

Here are results for 27 compounds from PubChem BioAssay (NCATS).

Sequence of Cytochrome P450 2D6 (Homo sapiens) (P10635 whole entry, looked up): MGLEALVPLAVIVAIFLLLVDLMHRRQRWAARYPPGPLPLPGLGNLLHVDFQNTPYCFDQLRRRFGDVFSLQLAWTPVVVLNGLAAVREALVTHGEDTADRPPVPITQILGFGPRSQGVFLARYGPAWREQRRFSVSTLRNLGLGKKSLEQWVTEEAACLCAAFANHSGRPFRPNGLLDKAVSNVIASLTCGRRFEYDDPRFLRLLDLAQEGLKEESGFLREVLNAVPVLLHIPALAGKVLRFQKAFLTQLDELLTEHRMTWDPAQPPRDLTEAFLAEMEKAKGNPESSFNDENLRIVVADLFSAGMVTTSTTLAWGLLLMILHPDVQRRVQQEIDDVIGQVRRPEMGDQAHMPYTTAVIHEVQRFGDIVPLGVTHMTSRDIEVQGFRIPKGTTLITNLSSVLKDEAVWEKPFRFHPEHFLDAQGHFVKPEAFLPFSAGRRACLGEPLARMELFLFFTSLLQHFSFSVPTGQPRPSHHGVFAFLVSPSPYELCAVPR
Sequence of Rap guanine nucleotide exchange factor 4 (Homo sapiens) (Q8WZA2 whole entry, looked up): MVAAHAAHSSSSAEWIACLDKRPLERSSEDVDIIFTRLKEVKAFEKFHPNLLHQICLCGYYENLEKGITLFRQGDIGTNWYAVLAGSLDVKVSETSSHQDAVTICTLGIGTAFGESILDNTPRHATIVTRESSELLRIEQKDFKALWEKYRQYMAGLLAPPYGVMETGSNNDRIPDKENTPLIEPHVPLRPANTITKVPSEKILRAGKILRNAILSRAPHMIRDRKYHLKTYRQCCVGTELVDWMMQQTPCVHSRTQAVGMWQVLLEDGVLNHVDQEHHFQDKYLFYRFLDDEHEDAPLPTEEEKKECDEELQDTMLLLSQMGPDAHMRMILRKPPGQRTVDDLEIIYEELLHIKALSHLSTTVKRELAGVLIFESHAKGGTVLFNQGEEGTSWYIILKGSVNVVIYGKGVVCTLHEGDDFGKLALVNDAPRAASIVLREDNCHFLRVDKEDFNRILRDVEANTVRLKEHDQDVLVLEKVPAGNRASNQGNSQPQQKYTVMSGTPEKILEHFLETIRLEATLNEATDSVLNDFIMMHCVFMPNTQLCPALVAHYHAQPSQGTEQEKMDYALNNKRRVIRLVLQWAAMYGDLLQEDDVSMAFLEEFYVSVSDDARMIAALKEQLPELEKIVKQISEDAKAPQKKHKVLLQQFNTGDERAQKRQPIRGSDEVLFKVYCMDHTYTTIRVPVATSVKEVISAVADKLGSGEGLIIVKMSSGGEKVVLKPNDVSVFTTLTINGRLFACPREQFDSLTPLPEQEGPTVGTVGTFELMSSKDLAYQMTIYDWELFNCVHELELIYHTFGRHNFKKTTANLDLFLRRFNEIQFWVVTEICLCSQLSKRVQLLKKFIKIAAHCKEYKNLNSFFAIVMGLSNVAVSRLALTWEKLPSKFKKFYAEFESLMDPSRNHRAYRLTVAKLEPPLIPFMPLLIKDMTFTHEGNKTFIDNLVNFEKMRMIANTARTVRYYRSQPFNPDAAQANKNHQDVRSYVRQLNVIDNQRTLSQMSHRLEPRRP
Sequence of Cytochrome P450 2C9 (Homo sapiens) (P11712 whole entry, looked up): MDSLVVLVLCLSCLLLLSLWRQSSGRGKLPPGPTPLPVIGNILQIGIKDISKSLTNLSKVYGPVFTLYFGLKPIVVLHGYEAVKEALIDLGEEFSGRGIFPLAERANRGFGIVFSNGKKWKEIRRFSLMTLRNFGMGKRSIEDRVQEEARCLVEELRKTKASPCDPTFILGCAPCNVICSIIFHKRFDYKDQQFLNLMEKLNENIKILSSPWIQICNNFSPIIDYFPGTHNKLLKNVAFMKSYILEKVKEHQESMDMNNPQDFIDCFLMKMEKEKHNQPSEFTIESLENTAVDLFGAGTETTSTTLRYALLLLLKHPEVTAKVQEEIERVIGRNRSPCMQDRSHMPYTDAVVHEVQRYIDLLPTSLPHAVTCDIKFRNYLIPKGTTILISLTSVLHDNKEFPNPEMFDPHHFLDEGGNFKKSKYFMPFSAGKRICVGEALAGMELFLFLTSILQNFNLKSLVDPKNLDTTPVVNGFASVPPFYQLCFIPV
Sequence of Rap guanine nucleotide exchange factor 3 (Homo sapiens) (O95398 whole entry, looked up): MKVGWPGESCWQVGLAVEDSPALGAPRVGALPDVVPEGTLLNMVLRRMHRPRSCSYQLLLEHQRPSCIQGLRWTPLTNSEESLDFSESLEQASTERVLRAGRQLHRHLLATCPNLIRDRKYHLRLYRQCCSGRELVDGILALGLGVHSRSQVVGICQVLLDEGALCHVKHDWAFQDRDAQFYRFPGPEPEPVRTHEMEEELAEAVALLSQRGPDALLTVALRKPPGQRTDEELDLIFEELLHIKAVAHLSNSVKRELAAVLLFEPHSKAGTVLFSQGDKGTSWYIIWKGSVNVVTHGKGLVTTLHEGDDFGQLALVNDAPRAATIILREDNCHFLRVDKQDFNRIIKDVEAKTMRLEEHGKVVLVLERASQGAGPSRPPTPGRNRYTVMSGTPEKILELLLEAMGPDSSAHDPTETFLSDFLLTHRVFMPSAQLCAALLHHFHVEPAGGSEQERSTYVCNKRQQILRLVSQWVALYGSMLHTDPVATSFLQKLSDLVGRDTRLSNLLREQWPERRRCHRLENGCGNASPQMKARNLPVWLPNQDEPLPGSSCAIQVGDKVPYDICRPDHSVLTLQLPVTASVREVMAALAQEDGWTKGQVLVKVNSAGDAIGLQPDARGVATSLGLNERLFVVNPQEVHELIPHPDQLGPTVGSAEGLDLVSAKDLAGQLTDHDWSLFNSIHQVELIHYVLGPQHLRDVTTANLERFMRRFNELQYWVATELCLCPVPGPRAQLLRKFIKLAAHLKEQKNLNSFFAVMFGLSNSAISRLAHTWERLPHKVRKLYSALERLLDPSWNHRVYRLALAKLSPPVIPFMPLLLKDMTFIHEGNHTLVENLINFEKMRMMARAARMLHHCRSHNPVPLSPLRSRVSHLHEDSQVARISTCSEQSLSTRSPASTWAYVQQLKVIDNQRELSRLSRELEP
Sequence of Catechol O-methyltransferase (Homo sapiens) (P21964 whole entry, looked up): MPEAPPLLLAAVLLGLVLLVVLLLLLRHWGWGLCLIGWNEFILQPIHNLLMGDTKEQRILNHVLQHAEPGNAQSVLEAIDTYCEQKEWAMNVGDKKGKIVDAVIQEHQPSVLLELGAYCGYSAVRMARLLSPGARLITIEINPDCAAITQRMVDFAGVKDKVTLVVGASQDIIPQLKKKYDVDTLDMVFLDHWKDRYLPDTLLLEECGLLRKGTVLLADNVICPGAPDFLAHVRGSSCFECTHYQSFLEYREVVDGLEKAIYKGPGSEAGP
Sequence of Phenylethanolamine N-methyltransferase (Homo sapiens) (P11086 whole entry, looked up): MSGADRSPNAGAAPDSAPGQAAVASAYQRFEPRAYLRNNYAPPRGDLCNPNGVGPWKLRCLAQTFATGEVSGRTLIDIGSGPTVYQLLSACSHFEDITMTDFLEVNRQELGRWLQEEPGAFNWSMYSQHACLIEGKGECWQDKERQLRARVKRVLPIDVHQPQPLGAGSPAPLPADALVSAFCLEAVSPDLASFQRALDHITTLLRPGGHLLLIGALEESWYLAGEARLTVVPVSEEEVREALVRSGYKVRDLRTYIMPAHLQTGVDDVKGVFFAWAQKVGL
Sequence of Nicotinamide N-methyltransferase (Homo sapiens) (P40261 whole entry, looked up): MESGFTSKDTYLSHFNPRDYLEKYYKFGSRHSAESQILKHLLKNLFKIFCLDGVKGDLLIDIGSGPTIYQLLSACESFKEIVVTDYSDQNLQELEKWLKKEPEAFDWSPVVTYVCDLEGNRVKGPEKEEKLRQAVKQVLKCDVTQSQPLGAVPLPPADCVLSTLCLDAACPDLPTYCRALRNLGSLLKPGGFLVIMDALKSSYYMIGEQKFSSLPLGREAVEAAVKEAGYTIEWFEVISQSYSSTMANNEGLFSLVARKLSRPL

`Cc1cccc(C)c1NC(=O)CN1CCN(CCCC(c2ccc(F)cc2)c2ccc(F)cc2)CC1`: the Potency is 2.75 µM (active) in assay [1], 19.5 µM (active) in assay [2], 23.7 µM (active) in assay [3] and 11.9 µM (active) in [4].

Turning to `C#C[C@]1(O)CC[C@H]2[C@@H]3CCc4cc(OC5CCCC5)ccc4[C@H]3CC[C@@]21C`, the Potency result in assay [1] and in assay [3] was “inactive” throughout. Moreover, in [2], the Potency is 8.71 µM (active).

For the compound `COc1cc(OC)cc(OC)c1`, the Potency result in [1], in assay [2], in [3] and in assay [4] was “inactive” throughout.

As for `CN1C(CCl)Nc2cc(Cl)c(S(N)(=O)=O)cc2S1(=O)=O` (centres undefined), the Potency result in assay [1], in assay [2], in assay [3] and in assay [4] was “inactive” each time.

For the compound `CCC(C(=O)OCCN(CC)CC)c1ccccc1` (centres undefined), in assay [1], the Potency is 3.09 µM (active). Besides, the Potency entry in assay [2], in assay [3] and in assay [4] was “inactive” each time.

For the compound `Cc1ccc(O)c2ncccc12`, the Potency entry in assay [1] and in assay [2] was “inactive” each time. The Potency in assay [3] was 10.6 µM (active).

For the compound `COc1c2occc2c(OC)c2c(=O)cc(C)oc12`, the Potency in assay [1] was 15.5 µM (active); in assay [2], 11 µM (active). Also, the Potency result in assay [3] and in assay [4] was “inactive” each time.

On to `C[C@H](O)C(=O)Nc1c(I)c(C(=O)NC(CO)CO)c(I)c(C(=O)NC(CO)CO)c1I`, for which the Potency result in assay [1], in assay [2], in assay [3] and in assay [4] was “inactive” each time.

In the case of `CCOc1ccc2nc3cc(N)ccc3c(N)c2c1`, the Potency in assay [1] is 15.5 µM (active); in assay [3] it was 5.96 µM (active); in [4], 5.31 µM (active). In addition, the Potency entry in assay [2] was “inactive”.

For `O=C(O)CNC(=O)c1ccccc1`, the Potency entry in assay [1], in assay [2], in assay [3] and in [4] was “inactive” in each case.

Take `C[C@H]1[C@H](NC(=O)/C(=N/OC(C)(C)C(=O)O)c2csc(N)n2)C(=O)N1S(=O)(=O)O` (stereo in doubt): the Potency entry in assay [1], in assay [2], in assay [3] and in assay [4] was “inactive” each time.

With `Cc1c(C(N)=O)cc([N+](=O)[O-])cc1[N+](=O)[O-]`, the Potency entry in assay [1], in assay [2], in [3] and in [4] was “inactive” throughout.

For the compound `COc1cccc2c1C(=O)c1c(O)c3c(c(O)c1C2=O)C[C@@](O)(C(C)=O)C[C@@H]3O[C@H]1C[C@H](N)[C@H](O)[C@H](C)O1`, the Potency in assay [1] is 13.8 µM (active); in [3], 2.7 nM (active) and 18.6 nM (active); in [4] it was 0.0024 µM (active); in assay [10], 14.1 µM (active); in [11], 5.62 µM (active); in assay [12] it was 5.78 µM (active). Further, the Potency entry in assay [2], in assay [5], in assay [7] and in [8] was “inactive” throughout. Besides, in [6], the outcome is “inactive”. Besides, in assay [9], the activity change, negative = inhibition is 47.7% [at 30.8 µM] (inactive).

Regarding `C/C=C(/C(=C/C)c1ccc(O)cc1)c1ccc(O)cc1`, the Potency in assay [1] is 24.5 µM (active); in assay [2], 17.4 µM (active); in assay [3], 14.8 µM (active); in [4] it was 10.5 µM (active); in assay [8], 22.1 µM (active). In addition, the Potency result in assay [5] and in [7] was “inactive” throughout. In addition, the outcome in assay [6] is “inactive”. Moreover, the activity change, negative = inhibition was -2.47% [at 12.7 µM] (inactive) in assay [8] and -9.27% [at 30.8 µM] (inactive) in assay [9].

Regarding `CC(C)(CO)[C@@H](O)C(=O)NCCCO`, the Potency entry in assay [1], in assay [2], in [3] and in assay [4] was “inactive” throughout.

With `CN(C)CC/C=C1/c2ccccc2COc2ccc(CC(=O)O)cc21`, the Potency result in assay [1], in assay [2], in [3] and in assay [4] was “inactive” each time.

As to `NC(=NCCCCCCN=C(N)/N=C(\N)Nc1ccc(Cl)cc1)/N=C(\N)Nc1ccc(Cl)cc1`, the Potency in assay [1] was 2.45 µM (active); in assay [2], 24.5 µM (active); in [3], 2.99 µM (active) and 3.65 µM (active); in assay [4], 5.96 µM (active) and 3.65 µM (active); in assay [12] it was 11.5 µM (active). Further, the activity in assay [13] was -5.42%; in [15], -51.5%; in assay [16] it was -67.4%. Also, in assay [14], the activity change, negative = inhibition is 0.888%.

Turning to `CCOc1ccc(Cc2nccc3cc(OCC)c(OCC)cc23)cc1OCC`, the Potency was 13.8 µM (active) in assay [1], 1.74 µM (active) in assay [2], 2.37 µM (active) in [3] and 2.37 µM (active) in assay [4].

On to `Cc1c(F)c(N2CCNC(C)C2)cc2c1c(=O)c(C(=O)O)cn2C1CC1` (centres undefined), for which the Potency entry in assay [1], in assay [2], in [3] and in [4] was “inactive” in each case.

In the case of `CCOc1ccc(NC(=O)CC(C)O)cc1` (centres undefined), the Potency entry in assay [1], in assay [2], in assay [3] and in assay [4] was “inactive” in each case.

With `CCN1CCCC1=O`, the Potency result in [1], in assay [2], in assay [3] and in assay [4] was “inactive” in each case.

For `Cc1c(C(C)C)c(=O)n(-c2ccccc2)n1C`, the Potency entry in [1], in [2], in [3] and in [4] was “inactive” in each case.

Take `NC(CS)C(=O)O` (centres undefined): the Potency entry in assay [1], in assay [2], in assay [3] and in assay [4] was “inactive” each time.

For the compound `CCCSS/C(CCO)=C(\C)N(C=O)Cc1cnc(C)nc1N`, the Potency result in assay [1] and in [2] was “inactive” in each case. Further, the Potency in assay [3] is 15 µM (active); in assay [4], 16.8 µM (active).

In the case of `COC(=O)CCc1ccc(OCC(O)CNC(C)C)cc1` (centres undefined), the Potency result in assay [1], in assay [2], in [3] and in assay [4] was “inactive” throughout.

Regarding `CC1=C(C(=O)OC(C)C)C(c2cccc([N+](=O)[O-])c2)C(C(=O)OC2CN(C(c3ccccc3)c3ccccc3)C2)=C(N)N1` (centres undefined), the Potency in assay [1] was 9.77 µM (active); in [2], 1.95 µM (active). For the same compound, the Potency result in [3], in [4], in assay [5], in [7] and in [8] was “inactive” throughout. Besides, the outcome in [6] is “inactive”.

Consider `CN(C(=O)CN(CCO)CC(=O)N(C)C(C)(C)Cc1ccccc1)C(C)(C)Cc1ccccc1`, for which the Potency in assay [1] is 1.38 µM (active); in [2], 15.5 µM (active); in [3], 5.31 µM (active); in assay [4], 5.31 µM (active).
